PubChem BioAssay (Tox21)
Records with an inconclusive call do not appear. The source made the active and inactive calls. Unless noted, calls come from the whole dose curve.

System: not listed separately
Assay: qHTS assay to identify small molecule that activate the aryl hydrocarbon receptor (AhR) signaling pathway - cell viability counter screen (AID 743086; active = well fitted cell-killing curve with a large enough effect in the repeat runs;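 note: HepG2 liver cells carrying the AhR DRE luciferase reporter; nearly all actives have a fitted effect of over 45% in size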)
Details: HepG2-AhR-luc viability, CellTiter-Fluor, 24 h; series mostly up to 70.3 µM
Procedure, shortened: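 HepG2-AhR-luc (HG2L7.5c1) cells, 4000/well, treated 24 h at 37 C with compound; viability measured as CellTiter-Fluor fluorescence after 30 min in the same wells as the luciferase read.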

SMILES	outcome
CC(C)CC(O)Cc1ccccc1 (centres undefined)	inactive
Cc1cc(N)no1	inactive
CC(CN1CC(=O)NC(=O)C1)N1CC(=O)NC(=O)C1 (centres undefined)	inactive
CC(C)(C)NCC(O)COc1cccc2c1CCC(=O)N2 (centres undefined)	inactive
CN(C)CCc1c[nH]c2ccc(C[C@H]3COC(=O)N3)cc12	inactive
CCC(C)(C)C	inactive
COC(=O)/C=C(\C)CCC=C(C)C	inactive
Cc1nnc(C(=O)NC(C)(C)c2nc(C(=O)NCc3ccc(F)cc3)c(O)c(=O)n2C)o1	inactive
CC(=O)OCC(=O)[C@@]1(O)CC[C@H]2[C@@H]3CCC4=CC(=O)C=C[C@]4(C)[C@H]3[C@@H](O)C[C@@]21C	inactive
Cc1ccc(O)c(C(=O)c2ccccc2)c1	inactive
N#CC1(N)CCCCC1	inactive
CCc1ccc(CC)cc1	inactive
CCO[Si](CC(C)C)(OCC)OCC	inactive
C=CC(=O)OCCOCCOCC	inactive
O=C1CC2(CCCC2)CC(=O)N1CCNCC1COc2ccccc2O1 (centres undefined)	inactive

Molecular target: Peroxisome proliferator-activated receptor gamma (Homo sapiens) (UniProt P37231)
Sequence (P37231 whole entry, looked up): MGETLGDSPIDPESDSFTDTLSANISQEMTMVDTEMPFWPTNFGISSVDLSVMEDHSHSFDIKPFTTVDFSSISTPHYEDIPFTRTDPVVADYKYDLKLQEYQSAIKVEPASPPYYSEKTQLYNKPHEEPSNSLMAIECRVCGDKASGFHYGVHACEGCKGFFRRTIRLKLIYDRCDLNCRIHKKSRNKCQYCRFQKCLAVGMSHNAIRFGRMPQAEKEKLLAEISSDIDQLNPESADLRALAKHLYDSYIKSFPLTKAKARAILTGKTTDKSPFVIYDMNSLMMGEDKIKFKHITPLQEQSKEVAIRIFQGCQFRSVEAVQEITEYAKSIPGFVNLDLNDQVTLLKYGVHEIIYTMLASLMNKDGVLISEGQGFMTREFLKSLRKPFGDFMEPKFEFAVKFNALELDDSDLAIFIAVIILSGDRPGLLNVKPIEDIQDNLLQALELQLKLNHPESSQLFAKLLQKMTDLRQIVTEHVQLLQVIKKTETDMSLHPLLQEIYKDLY
Assay: qHTS assay to identify small molecule agonists of the peroxisome proliferator-activated receptor gamma (PPARg) signaling pathway (AID 743094; active = well fitted activation curve with a large enough effect in the signal ratio in the repeat runs, not every such curve was filed as active; the % refers to the signal ratio)
Details: HEK293H PPARg-UAS-bla, beta-lactamase FRET ratio, 17 h; series mostly up to 57 µM
Procedure, shortened: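 Following 5 h plating at 37C, PPARg-bla HEK293H cells receive compound or DMSO for 17 h; fluorescence intensity is recorded after LiveBLAzer B/G loading for 1 h at room temperature.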

SMILES	outcome
CC(C)CC(O)Cc1ccccc1 (centres undefined)	inactive
O=C(O)Cc1ccccc1Oc1ccc(Cl)cc1Cl	inactive
CC(CN1CC(=O)NC(=O)C1)N1CC(=O)NC(=O)C1 (centres undefined)	inactive
CC(C)(C)NCC(O)COc1cccc2c1CCC(=O)N2 (centres undefined)	inactive
CN(C)CCc1c[nH]c2ccc(C[C@H]3COC(=O)N3)cc12	inactive
CCC(C)(C)C	inactive
COC(=O)/C=C(\C)CCC=C(C)C	inactive
NNC(=O)CCCCC(=O)NN	inactive
Cc1ccc(O)c(C(=O)c2ccccc2)c1	inactive
N#CC1(N)CCCCC1	inactive
CCc1ccc(CC)cc1	inactive
C=CC(=O)OCCOCCOCC	inactive

Molecular target: Peroxisome proliferator-activated receptor gamma (Homo sapiens) (UniProt P37231)
Assay: qHTS assay to identify small molecule antagonists of the peroxisome proliferator-activated receptor gamma (PPARg) signaling pathway (AID 743191); note: nearly all actives have a fitted effect of over 30% in size
Details: HEK293H PPARg-UAS-bla, beta-lactamase ratio, antagonist, 17 h; series mostly up to 62.6 µM
Procedure, shortened: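 GeneBLAzer PPARg UAS-bla HEK293H cells, 5 h post-plating, exposed to compounds 17 h at 37C. LiveBLAzer B/G FRET substrate added for 1 h at room temperature; beta-lactamase reporter read by fluorescence intensity.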

SMILES	outcome
N#Cc1cc(NC(=O)C(=O)O)c(Cl)c(NC(=O)C(=O)O)c1	inactive
CC(C)CC(O)Cc1ccccc1 (centres undefined)	inactive
CC(=O)/C=C/C=C1/C2CCC(C2)C1(C)C (centres undefined)	inactive
CC(=O)c1ccc(O)c(C(N)=O)c1	inactive
CC(C)(C)NCC(O)COc1cccc2c1CCC(=O)N2 (centres undefined)	inactive
CCN(CC)CC(=O)Oc1ccc(NC(C)=O)cc1	inactive
C[C@@H]1CCC[C@H](C)N1CCCC(O)(c1ccccc1)c1ccccn1 (some centres undefined)	inactive
COC(=O)/C=C(\C)CCC=C(C)C	inactive
Cc1cc(=O)oc2cc(O[C@@H]3SC[C@@H](O)[C@H](O)[C@H]3O)ccc12	inactive
CCCCC(O)/C=C(C)/C=C/C=C/C(=O)N1CCCC1=O (centres undefined)	inactive
N#CC1(N)CCCCC1	inactive
CCc1ccc(CC)cc1	inactive
CCO[Si](CC(C)C)(OCC)OCC	inactive
O=C1CCCc2c(O)cccc21	inactive
C=CC(=O)OCCOCCOCC	inactive
COC(=O)c1cc(Cl)c(NC(C)=O)cc1OC	inactive
COC(=O)c1ccc(NC(C)=O)cc1OC	inactive
